Measurements: PubChem BioAssay AID1851 (National Center for Advancing Translational Sciences (NCATS), 2009)
Out of some 16,000 compounds screened, about 5,700 (36%) were called active. About 24% were inconclusive and are not listed. The call rests on the fitted dose curve; in most records, active means well fitted curve in the direction sought with a large enough effect; inconclusive means small, poorly fitted or top-dose-only effect, or effect the other way; inactive means no such curve, though single readings can be large or run the other way. Some of the results follow.

target: Cytochrome P450 1A2 (Homo sapiens) (UniProt P05177); experiment: Cytochrome panel assay with activity outcomes; details: recombinant CYP, pro-luciferin dealkylation, luminescence, p450-cyp1a2; series mostly up to 57.1 µM
Sequence (P05177 whole entry, looked up): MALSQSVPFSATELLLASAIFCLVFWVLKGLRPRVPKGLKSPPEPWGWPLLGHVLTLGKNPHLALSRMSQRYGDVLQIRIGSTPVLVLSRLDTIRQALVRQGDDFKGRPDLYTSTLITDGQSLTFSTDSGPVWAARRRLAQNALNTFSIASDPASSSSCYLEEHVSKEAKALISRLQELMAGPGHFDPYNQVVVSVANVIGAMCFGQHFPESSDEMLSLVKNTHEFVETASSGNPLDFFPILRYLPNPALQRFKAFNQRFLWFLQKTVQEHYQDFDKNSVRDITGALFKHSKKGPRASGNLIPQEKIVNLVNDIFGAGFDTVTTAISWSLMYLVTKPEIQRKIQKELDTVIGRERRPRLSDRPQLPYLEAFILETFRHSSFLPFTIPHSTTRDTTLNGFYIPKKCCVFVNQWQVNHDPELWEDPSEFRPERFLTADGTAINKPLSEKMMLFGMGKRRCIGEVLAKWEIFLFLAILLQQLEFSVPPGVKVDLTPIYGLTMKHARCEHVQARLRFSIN
On the % scale 0 is the no-effect control and ±100 the full control effect.

activity, negative = inhibition, inactive:
CN(C)CCNCCN -0.129% [at 11.4 µM], COc1cc2cc3c4cc(OC)c(OC)cc4cc[n+]3c(C)c2cc1OC -21.4% [at 25.6 µM], COc1ccc(-c2cc([C@H](O)[C@@H]3CCCCN3)c3ccccc3n2)cc1 -11% [at 2.29 µM], COC(=O)/C=C\CCc1coc(/C=C\CNC(=O)OC)n1 2.69% [at 11.4 µM]

AC50, active:
c1cncc(-c2ccc3ncnc(N4CCNCC4)c3c2)c1 1260 nM, O=C(Cn1cc(C(=O)c2ccco2)c2ccccc21)NCc1ccco1 11200 nM, COc1ccc(-n2c(=O)c(CCc3ccccc3)nc3cnc(OC)nc32)cc1 15800 nM, CCOC(=O)c1cnc(-c2ccccc2)nc1Oc1ccccc1 631 nM, c1ccc(NN(Cc2cnccn2)c2ccccc2)cc1 2000 nM, CCN(CC)S(=O)(=O)c1cccc2c(N(C)C)cccc12 7080 nM, Cc1cnc(CNc2ncnc3ccc(-c4ccc(N(C)C)cc4)cc23)cn1 1000 nM, CCCS(=O)(=O)N1CCCC(C(=O)N2CCN(C(=O)OCC)CC2)C1 (configuration not stated) 10000 nM, O=S(=O)(c1ccc(F)cc1)n1ccc(-c2cnc(-c3ccccc3)s2)n1 2240 nM, O=C(Nc1ccccc1Cl)c1ccn[nH]1 794 nM, CCOC(=O)C1=C2SCC(=O)N2C(N)=C(C#N)C1 1260 nM, O=C(Cc1csc(Nc2nc(=S)[nH]c3ccccc23)n1)NCc1cccc(Cl)c1 4470 nM, CC(=O)Nc1ccc(OCC(O)Cn2c3ccccc3c3ccccc32)c(C)c1 (configuration not stated) 2820 nM

AC50, inactive:
COC(=O)c1cc(NC(=O)CC2NC3CCCCC3NC2=O)cc(C(=O)OC)c1 (configuration not stated), Cc1n[nH]c(C)c1S(=O)(=O)N1CCOCC1, O=C(O)CCc1ccc(-c2ccc(Cl)cc2)n1CCC(=O)O, OC[C@@H](O)CN1CCN(c2ccccc2)CC1, Cc1cc(C)c(S(=O)(=O)N2CCN(c3ccc([N+](=O)[O-])c(NCC4CCCO4)c3)CC2)c(C)c1 (configuration not stated), FC(F)(F)c1cc(CN2CCC3(CCNCC3)CC2)cc(C(F)(F)F)c1, NC/C=C\C(=O)O, O=C(O)c1cc(S(=O)(=O)NCC2CCCO2)ccc1Cl (configuration not stated), NC(N)=NC(N)=Nc1cccc(Cl)c1, O=C(Cn1cnc2ccccc21)NC(c1ccccc1)c1ccccc1
